Laboratory results reported in ChEMBL document CHEMBL4513216, “Probing the Open Global Health Chemical Diversity Library for Multistage-Active Starting Points for Next-Generation Antimalarials” (ACS Infect Dis, 2020).
Hit rate of the full screen: of about 69,000 compounds, about 8,600 (12%) showed an effect of 50% or more. The list comes from a sample in which strong results are over-represented; it also holds similar structures and randomly drawn compounds.

test system: Plasmodium berghei; test: Screen against P. berghei liver stage (PbLuc), transformed with Luciferase, at 10uM; format: functional, HepG2; details: tested at 10 uM

| Compound | INHIBITION [%] |
| --- | --- |
| CC(Cc1ccco1)NC(=O)Nc1cccnc1 (centres undefined) | -10.1 |
| CC(C)(C)c1nccc(N2CCC(OCCN3CCCCC3)C2)n1 (centres undefined) | 66.5 |
| O=C(NCC(c1cccs1)N1CCOCC1)c1ccc(F)cc1Cl (centres undefined) | -14.5 |
| Cc1[nH]ncc1C(C)NCc1ccc(F)cc1 (centres undefined) | 63.7 |
| Cc1noc2ncc(C(=O)NCC3CCCOC3)cc12 (centres undefined) | -6.45 |
| Cc1cc(NCCNS(=O)(=O)c2cn(C)nc2C)c2ccccc2n1 | -5.8 |
| Cc1ccc(N2CCCC3(COCCN(c4ccccn4)C3)C2)nn1 (centres undefined) | 17.2 |
| O=C(O)CCc1cccc(C2CCCN2Cc2ccc(F)c(F)c2)n1 (centres undefined) | 58 |
| Cc1cc(CNC2(c3ccc(Cl)cc3)CC2)no1 | 16.8 |
| Cc1n[nH]c(C)c1Sc1ccccc1NC(=O)N1CCCC(C(N)=O)C1 (centres undefined) | -24 |
| CCN(CC)S(=O)(=O)NCC(O)c1c(Cl)cccc1Cl (centres undefined) | -20 |
| Cn1nc(C2CCCN(C(=O)Cc3ccsc3)C2)c2nccnc21 (centres undefined) | 48.3 |
| CS(=O)(=O)N[C@@H]1CN(Cc2ccco2)C[C@@H]2CCCO[C@@H]21 | 5.96 |
| Cc1nc(N2CCCC2)ccc1NCc1ccccn1 | 42.3 |
| CCC(CC)c1cc(CNC(=O)N2CCC(CO)CC2)on1 | 40.4 |
| CCc1cccc(C)c1NC(=O)c1ccccc1N(C)S(C)(=O)=O | 25.8 |
| O=C1CSC(C(F)(F)F)c2c(O)nn(C3CCCC3)c2N1 (centres undefined) | 13.1 |
| CCOC(=O)NC1CCCN(c2cncc(Br)c2)C1 (centres undefined) | 35.9 |
| Cc1ccc(CN2CCN(c3cncc(N(C)C)n3)CC2=O)cc1C | 56.3 |
| C[C@]1(O)CN(Cc2cscn2)CC[C@@H]1Oc1cccc(F)c1 | 38.2 |
| CC(C)N(C)S(=O)(=O)NCc1cccnc1N(C)C | 55 |
| COc1ccc(-c2cc(C3(O)CCCC3)on2)cc1 | -111 |

| Compound | INHIBITION [%] |
| --- | --- |
| Cc1cc(NC(=O)C(C)Nc2cccc(COCc3ccco3)c2)no1 (centres undefined) | 11.1 |
| O=C(O)c1cc2c(nc1O)CC(c1cccs1)CC2=O (centres undefined) | -6.32 |
| CCOc1cc(C)nc(N2CCN(Cc3nccn3C)CC2)n1 | 12.2 |
| COc1ccc2c(c1)C(C(=O)NCCN1CCOC1=O)CC(=O)N2 (centres undefined) | 34.9 |
| Cc1cccc(CN2C(=O)CCC23CCN(C(=O)c2ccco2)CC3)n1 | -24.5 |
| O=C(NCC1CCOCC1)[C@@H]1CC[C@@H]2[C@@H](CCN2Cc2ccncc2)O1 | -54.7 |
| Cc1cn2c(n1)C(CNCc1ccc(C)s1)CCC2 (centres undefined) | 51.1 |
| Cc1cc(C(=O)N2CCCC2c2noc(C(C)C)n2)c(C)o1 (centres undefined) | 4.52 |
| O=C(Cc1cccc(F)c1)N1CCN2C[C@H](Oc3cncnc3)C[C@H]2C1 | 39.4 |
| Cc1cc(C(=O)N2CCCC(n3cccn3)C2)c(C)n1C1CC1 (centres undefined) | 5.7 |
| CCn1cnnc1CN(C)Cc1nc(-c2cc(OC)ccc2F)oc1C | 50.4 |
| Cc1ccc(C2CN(CCS(=O)(=O)C(C)C)CCO2)c(C)c1 (centres undefined) | 30.7 |
| CCc1nnc(CN2CCC(C3CCCCCN3C(C)=O)CC2)o1 (centres undefined) | 40.6 |
| Cn1c(N2CCOCC2)nc2cc(C(=O)N3CCC(O)(CO)C3)ccc21 (centres undefined) | 44.7 |
| CN(C)c1ccc(C(=O)Nc2ccn(CCc3ccncc3)n2)cn1 | -17.7 |
| Cn1cnc2cc(CCC(=O)Nc3n[nH]c(C4CCCO4)n3)ccc21 (centres undefined) | 8.99 |
| COc1ccc(CN2C[C@@H]3COC[C@]3(CN(C)C)C2)cc1 | 20.5 |
| COCC1CN(CCc2ccc(OC)c(OC)c2)Cc2c1cnn2C (centres undefined) | 53.9 |
| O=C(NCC1Cn2nnc(-c3ccccc3)c2CO1)c1ccc[nH]1 (centres undefined) | -29 |
| Cc1noc(C)c1C(=O)N1CCCC(c2cc(C(F)(F)F)[nH]n2)C1 (centres undefined) | -27.9 |
| Cc1ccc(C(=O)N2CCC3(CC2)CC(c2ccccc2)C(=O)N3)cn1 (centres undefined) | 30.5 |
| CCn1ncc2c1CN(C(=O)Cc1cccs1)CC2COC (centres undefined) | -27.9 |

| Compound | INHIBITION [%] |
| --- | --- |
| CC(C)c1nc(NS(=O)(=O)c2ccccc2Cl)no1 | 2.61 |
| COc1cccc(CC(=O)NCC(Cc2ccc(F)cc2)C(N)=O)c1 (centres undefined) | 8.99 |
| CO[C@H]1CCN(Cc2c(C)noc2C)[C@@H]2CN(Cc3ccncc3)C[C@H]12 | 12.6 |
| CN(C)C(=O)COCC1CN(CC2CCOCC2)Cc2ncn(C)c21 (centres undefined) | 4.57 |
| CC(C)c1ocnc1C(=O)N1CC(=O)Nc2cccnc21 | 37.1 |
| CNS(=O)(=O)c1ccc(CN2CCC(c3ccncc3)CC2)cc1 | 54.1 |
| CN(CCC(F)(F)F)C(=O)C1CSCN1C(=O)C(C)(C)C (centres undefined) | 31.2 |
| Cc1noc(C2CCC3(CCN(C(=O)C4CCOCC4)CC3)O2)n1 (centres undefined) | 32.2 |
| CSc1ccsc1C(=O)N1CCN(CC(C)(C)O)CC1 | 25.3 |
| Cn1cc(Cl)cc1C(=O)N1CCCN(Cc2nccn2C)CC1 | 0.16 |
| N#Cc1cccnc1NCc1cccnc1N1CCC(C(N)=O)CC1 | -0.182 |
| Cn1c(=NC(=O)CSCC(=O)Nc2nccs2)sc2ccccc21 | 32.8 |
| COCCCN1C(=O)CC[C@H]2CN(Cc3ncc[nH]3)CC[C@H]21 | 38.8 |
| c1ccc(-n2cc(CNCC3CCCN3c3cccnn3)nn2)cc1 (centres undefined) | 18.2 |
| O=C(NC[C@]1(O)CN(Cc2ccccc2F)C[C@H]1O)c1cscn1 | 14.5 |
| Cc1ccc(S(=O)(=O)Nc2ccc(-n3cccc3C(=O)O)c(C)c2)cc1 | 56 |
| CCCn1[nH]c(CNc2ccccc2)nc1=O | 32.5 |
| Cn1cc(CN(CC2(O)CNCCOC2)C2CCCCC2)cn1 (centres undefined) | 38.5 |
| Cc1csc(N2CCCN(CCC(=O)NC(N)=O)CC2)n1 | 9.54 |
| Fc1cccc(CN2CCC3(CCCN3c3ncccn3)CC2)c1 | 42.4 |
| COCc1cc(N2CCN(c3ccc(Cl)cn3)CC2)n2nccc2n1 | 54.5 |
| CCCC(=O)NC(C)c1nnc2n1CCC2 (centres undefined) | 3.73 |

| Compound | INHIBITION [%] |
| --- | --- |
| CCN1C(=O)C(c2ccccc2)CC12CCN(CCO)CC2 (centres undefined) | 19.8 |
| CCn1cc(S(=O)(=O)N2CCCC3(CC=CNC3=O)C2)cn1 (centres undefined) | 28.5 |
| CCCN(Cc1cnn(C)c1)S(=O)(=O)c1cc(C)cc(F)c1 | -6.11 |
| CN1CCN(Cc2nnc(C3CCN(C4CCCCC4)CC3)n2C)CC1 | -10.9 |
| COc1ccc(C2CCN(Cc3cscn3)CC2)cc1 | 37.7 |
| CO[C@@H]1CCN(C(=O)Cc2ccc(F)cc2)[C@@H]1Cc1cccnc1 | 55.4 |
| CCC(Cn1ccc2[nH]c(=O)c(C#N)cc2c1=O)OC (centres undefined) | 3.82 |
| CCC(=O)N1CCCC1c1ccsc1 (centres undefined) | 50.4 |
| Cc1n[nH]c(C)c1CCCN(C)Cc1c[nH]nc1-c1ccc(F)cc1 | 40.2 |
| CCCC(O)CN1CCC(=O)N(CCOC)Cc2ccccc21 (centres undefined) | 6.34 |
| Nc1cc2c(nn1)CCN(C(=O)c1cccnc1Oc1ccccc1)C2 | -18.7 |
| CCN1CC(COc2ccc(OC)cc2)Oc2ccncc2S1(=O)=O (centres undefined) | -10.3 |
| CCSc1ncc(CN2CCN(c3ncc(C)c(N)n3)CC2)cn1 | -37.7 |
| C[C@@H]1CN(C2CCN(c3ccccc3F)CC2)CC[C@]1(C)O | 7.31 |
| Cc1cccc(-c2nnc(C(C)NCCn3cc(C)cn3)o2)c1 (centres undefined) | 17.9 |
| Cc1ccc(NC2CCN(C(=O)c3cc(C)no3)CC2)nn1 | -25.85 |
| O=C1CC(c2ccsc2)c2sc(C(=O)O)c(-c3ccc(F)cc3)c2N1 (centres undefined) | -8 |
| O=C(C1SCCc2sccc21)N1CC(O)C1 (centres undefined) | 6.33 |
| COC1COC2(CCN(C(=O)c3ccccc3F)CC2)C1 (centres undefined) | 62.9 |
| CCO[C@@H]1CN(Cc2scnc2C)[C@@H]2CCCO[C@@H]21 | -6.39 |
| COCCN1CCCC1c1nccnc1Nc1ncc(C)s1 (centres undefined) | 8.53 |
| CN1C(=O)C2(CCN(Cc3nccn3C)CC2)c2ccccc21 | -19.6 |

| Compound | INHIBITION [%] |
| --- | --- |
| C[C@@H]1CN(C2(C(=O)N3CCSCC3)Cc3ccccc3C2)C[C@H](C)O1 | 73.9 |
| O=C1Nc2ccccc2C12CCN(c1nccs1)CC2 | -15.9 |
| Cn1cc(C2CCCN2CCC(=O)N2CCc3sccc3C2)cn1 (centres undefined) | 19.2 |
| COCCCN1C(=O)CC[C@H]2CN(c3cc(C(N)=O)ccn3)CC[C@H]21 | 24.9 |
| Cc1ccc(C(=O)NCCCN(C)S(C)(=O)=O)c(=O)[nH]1 | 40.4 |
| COc1cccc(-c2ncc3c(n2)N(C)CCN(CCN(C)C)C3=O)c1 | 57.5 |
| Cc1cc(CN2C[C@@H]3COC[C@H](C(=O)N4CCCCO4)[C@@H]3C2)oc1C | 45.1 |
| O=C(NC(C(=O)Nc1cc[nH]n1)c1ccccc1)C1CCC1 (centres undefined) | 50.7 |
| c1ccc(CNCC2Cn3nnc(-c4ccncc4)c3CO2)nc1 (centres undefined) | 64.5 |
| Cn1cc(CCC(=O)N2C[C@H]3CC[C@@H](C2)N(Cc2ccccn2)C3)cn1 | 6.11 |
| Cc1ccoc1C(=O)NCCS(=O)(=O)N1CCSCC1 | 4.52 |
| COc1cccc(C2=CCN(CCN3CCCC3=O)CC2)c1 | 51.7 |
| O=c1cc(Cn2ccnc2)nc2n1CCCN(Cc1ccncc1)C2 | -32 |
| COc1c(C(=O)NC(C)Cc2ccccc2Cl)c(C)nn1C (centres undefined) | 17.5 |
| NC(=O)c1c(NC(=O)CCC(=O)O)sc2c1CCc1ccccc1-2 | -13 |
| CCN(Cc1ccc2c(c1)OCO2)c1ncc(S(N)(=O)=O)s1 | 27.5 |
| O=C1COc2cc(C(=O)NS(=O)(=O)c3ccccc3F)ccc2N1 | 50.4 |
| CC(c1nc(C2CC2)no1)N(C)Cc1ccc(Cl)cc1 (centres undefined) | 43.1 |
| O=C1CCCC2(CCN(C(=O)c3ccccn3)CC2)N1 | 17.4 |
| Cc1ccc(C(=O)CN2C(=O)c3ccccc3CS2(=O)=O)c(C)c1 | 65.3 |
| CCCc1cc(N2CCC(NCC3(O)CCCCC3)CC2)nc(C)n1 | 6.69 |
